# Experimental data taken from PubChem BioAssay AID540332 (The Scripps Research Institute Molecular Screening Center, 2011).
# Unmarked numbers belong to inactive results. The rule behind the calls is not given here.
# System: Rolipram
# Experiment: selectivity profile across receptors and CYP450s – biochemical, Ricerca HitProfilingScreen, CYP450, set 2, selectivity assay for S1P4 agonist project, profiling panel (AID 540332)
# Conditions: at 30 µM; hits give high values
smiles,measurement,value
COCCN=C1S/C(=C\c2cc(C)n(-c3ccc(F)cc3F)c2C)C(=O)N1C,inhibition,15%
